# Bioassay records (PubChem BioAssay)
# Compounds with a hit are over-represented: about 1.9% of the library has one in this group of screens.
# RXFP1 agonist: agonists of human relaxin receptor RXFP1; HEK293T-RXFP1 cAMP TR-FRET, 30 min; response scale: percent of porcine relaxin response, buffer zero; 370,000 tested, 0.3% active; Potency, µM (highest dose often 57.5 µM), usual class: activators; Q9HBX9; also: nearly all actives have a fitted effect of over 60% in size
# Target sequence (Q9HBX9 whole entry, looked up): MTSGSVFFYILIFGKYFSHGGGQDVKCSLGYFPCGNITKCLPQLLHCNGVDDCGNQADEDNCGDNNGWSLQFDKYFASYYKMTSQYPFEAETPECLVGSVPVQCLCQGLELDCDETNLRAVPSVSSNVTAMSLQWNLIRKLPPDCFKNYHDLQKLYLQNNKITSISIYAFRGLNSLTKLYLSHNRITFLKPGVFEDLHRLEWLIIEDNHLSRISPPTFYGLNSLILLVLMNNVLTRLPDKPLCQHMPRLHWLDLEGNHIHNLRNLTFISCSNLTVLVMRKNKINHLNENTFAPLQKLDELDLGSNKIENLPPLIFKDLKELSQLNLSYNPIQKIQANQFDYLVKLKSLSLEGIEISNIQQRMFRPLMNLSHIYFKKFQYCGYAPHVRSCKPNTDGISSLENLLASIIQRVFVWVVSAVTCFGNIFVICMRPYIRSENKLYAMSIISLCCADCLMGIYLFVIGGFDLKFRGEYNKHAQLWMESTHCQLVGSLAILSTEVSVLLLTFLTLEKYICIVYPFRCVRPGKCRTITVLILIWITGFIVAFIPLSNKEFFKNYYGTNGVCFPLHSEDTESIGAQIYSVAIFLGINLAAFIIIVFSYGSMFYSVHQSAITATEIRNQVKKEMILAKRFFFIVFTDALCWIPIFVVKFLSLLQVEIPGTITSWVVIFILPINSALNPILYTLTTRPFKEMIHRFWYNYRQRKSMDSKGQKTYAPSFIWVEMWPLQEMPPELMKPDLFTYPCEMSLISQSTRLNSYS
#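 cAMP rise read by TR-FRET after 30 min, 37C compound exposure (up to 58 uM) in RXFP1-transfected HEK293 cells with Ro 20174 present. EC50 from Hill-equation fits, with 29 nM porcine relaxin as 100% and buffer as basal.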
# Giardia killer: kills Giardia lamblia; Giardia lamblia trophozoite viability; activity change, % at 7.66 µM, hits read low; 340,000 tested, 0.15% active; in the data active = activity change below about -80%; inconclusive = between about -30% and that limit;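 also: parasites exposed to compound for two days anaerobically before the ATP read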
#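 Killing of trophozoites was scored by loss of ATP luminescence after a 48 hrs anaerobic exposure to compounds at 37 deg C, using 100 cells per well.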
# BRCA1 expr up: BRCA1 expression activation; AID 624202; MCF7-BRCA1-FFLuc reporter, luminescence, 48 h; response scale: scaled: vehicle 0%, 10 µM genistein 100%; 380,000 tested, 1.1% active; Potency, µM (titrated, usually from 46.1 µM), usual class: activators; also: nearly all actives have a fitted effect of over 80% in size
#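 Luminescence from a BRCA1-driven firefly luciferase in MCF7 cells was the read-out, taken 15 min after substrate addition following 48 h compound exposure at 37 °C. Data were normalized to a 10 microM genistein control and DMSO vehicle.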
# NPSR antag: antagonists of human neuropeptide S receptor cAMP signaling | 220,000 tested, 1% active | Potency, µM (doses to about 38.3 µM), usual class: inhibitors | CHO-NPSR cells, cAMP TR-FRET, antagonist mode | Q6W5P4; also: nearly all actives have a fitted effect of over 50% in size
# RXFP1 antag: antagonists of human relaxin receptor RXFP1; Q9HBX9; HEK293-RXFP1, relaxin-stimulated cAMP HTRF, 30 min; active compounds read low; activity change, negative = inhibition, % at 57.5 µM; 350,000 tested, 0.59% active;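 active = activity change of -60% or lower, but not beyond a set lower limit; inconclusive = change between -60% and -40%, or beyond the set limit; inactive = change above -40%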
# IL-2 act: activates IL-2 in a cell-based reporter assay; IL-2 activation reporter assay, cell-based qHTS; stimulated with anti-CD3/CD4/CD28 beads; in transgenic mouse T cells; activation, % (series mostly up to about 46 µM); 360,000 tested, 0.065% active; in the data active = activation above about 50%; inconclusive = mostly about 30% to 49%
#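 Screening format: compound pinned onto unstimulated transgenic mouse T cells, 60 min incubation, then anti-CD3/anti-CD4/anti-CD28 bead stimulation for 18 hours at 37 degrees C, followed by EGFP and DsRed detection.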
# Hits are given with their value; i = inactive; ? = inconclusive; nt = not tested or not shown; ! = not active in a repeat; [ ] = dose if it differs, or a comment. Unless noted, calls follow the shape of the dose curve; as a rule, active = well fitted curve in the direction sought with a large enough effect; inconclusive = small, poorly fitted or top-dose-only effect, or another doubt; inactive = no such curve, though single readings can be large; an effect the other way counts as inactive or inconclusive.
SMILES,RXFP1 agonist,Giardia killer,BRCA1 expr up,NPSR antag,RXFP1 antag,IL-2 act
Cc1ccc(NC(=O)Cn2c(=O)n(CCCCCC(=O)NCc3ccc(F)cc3)c(=O)c3sccc32)c(C)c1,i,nt,nt,nt,i,nt
CCOC(=O)c1ccc(/[N+]([O-])=C/c2ccccc2)cc1,i,i,?,nt,nt,i
CC(C)COc1ccc(C(=O)Nc2onc3c2CCCC3)cc1,i,nt,nt,nt,i,nt
COc1ccccc1S(=O)(=O)N1CCN(c2nc(-c3cccs3)nc3ccccc23)CC1,nt,i,i,nt,nt,nt
COc1ccc(CCn2c3c(c(=O)[nH]c2=S)CN(CC(C)C)CN3)cc1OC,nt,i,i,nt,nt,nt
O=C(OCC(=O)N1CCCC1)c1c(Cl)cccc1Cl,i,i,i,nt,i,i
O=C(Nc1ccc(-c2nc3ccccc3s2)cc1)C1=COCCO1,i,?,i,i,i,i
N/C(=N\OC(=O)CSc1ccccc1)c1cccc([N+](=O)[O-])c1,i,i,12.6µM,i,i,i
O=C(Nc1nnc(C2CCCCC2)s1)c1ccc(Br)s1,?,i,5.01µM,?,i,i
Cc1cccc(Nc2ncc3c(n2)CC(C)CC3=O)c1 (configuration not stated),i,i,5.01µM,i,i,i
COc1ccc2nc(NC(=O)Nc3ccccc3)sc2c1,i,i,?,i,i,i
O=C(N/N=C/c1ccc([N+](=O)[O-])o1)c1cc(-c2ccncc2)nc2ccccc12,i,i,i,i,i,i
COc1ccc(Nc2nc3ccc(OC)cc3s2)cc1,i,i,7.9µM,i,i,i
Cc1sc(-n2c(C)cc(/C=C3\SC(=S)NC3=O)c2C)c(C#N)c1C,i,i,i,i,-105.5,i
Cc1c(Nc2cc(Cl)c3nonc3c2[N+](=O)[O-])c(=O)n(-c2ccccc2)n1C,i,i,i,6.3µM,?,i
O=[N+]([O-])c1ccc(NN=Cc2ccccc2)nc1,nt,i,?,nt,i,i
O=c1c2ccccc2sn1-c1cc(S(=O)(=O)N2CCOCC2)ccc1N1CCCC1,i,i,i,i,-62,i
O=C(Nc1nc(=O)c2ccccc2s1)c1ccc(Cl)cc1,31.6µM,i,i,?,i,i
O=C(COC(=O)COc1ccccc1)Nc1ncc([N+](=O)[O-])s1,i,i,i,nt,i,i
Clc1ccc(/C=C/c2ccncc2)cc1Cl,nt,nt,i,nt,nt,nt
COc1ccccc1/C=C/C=N/NC(=O)c1cnccn1,i,i,i,i,i,i
COc1ccccc1NC(C)C(=O)c1c(C)[nH]c2ccccc12 (configuration not stated),nt,nt,i,nt,nt,nt
CN(C)S(=O)(=O)c1cccc(COC(=O)c2ccc(Cl)cc2O)c1,i,i,i,i,i,i
CCCC(=O)c1cc2ccccc2oc1=O,i,i,i,i,i,i
CC1(C)CC(=O)C2=C(C1)OC1=C(C(=O)CC(C)(C)C1)C2c1ccc(O)cc1O,i,i,i,13µM,?,i
SMILES,RXFP1 agonist,Giardia killer,BRCA1 expr up,NPSR antag,RXFP1 antag,IL-2 act
O=C(Nc1ccccc1N1CCN(C(=O)c2ccccc2)CC1)c1cc2ccccc2o1,i,i,i,4µM,i,i
Cc1ccc(/C=N/NC(=O)c2cc(-c3ccncc3)nc3ccccc23)o1,i,i,i,nt,i,i
COc1cccc(-c2nnc(SCC(=O)N3CCOCC3)o2)c1,i,i,12.6µM,i,i,i
Cc1ccc(CSc2ncnc3c2cnn3-c2ccc(C)cc2)cc1,i,i,4.5µM,i,i,i
NS(=O)(=O)c1ccc(NC(=O)c2cnn3c2NC(=C2CC2)C=C3C(F)F)cc1,nt,nt,i,nt,nt,nt
CC1=CC(=O)C=C(C)C1=NOS(=O)(=O)c1ccccc1,i,i,i,7.9µM,-84,i
CCOC(=O)c1ccc(N=c2sc(C(=O)OC)cc(=O)n2CCCN2CCOCC2)cc1,i,i,i,13µM!,i,i
COc1ccc2nc(Nc3nc(C)c(C(C)=O)s3)sc2c1,i,i,?,?,-70,i
CC(=O)c1ccc(OCC(=O)N2CCCCC2)cc1,nt,nt,nt,nt,i,nt
COc1cccc(C(=O)Oc2c(CN3CCOCC3)cc(Cl)c3cccnc23)c1,i,i,i,10µM,i,i
Cc1ccc(-c2csc(NC(=O)c3ccc([N+](=O)[O-])o3)n2)cc1,i,-95,i,nt,i,i
O=C(CSC1=NCCS1)Nc1nc2ccccc2s1,i,i,8.91µM,i,i,i
